# Test results as given in the supplement of paper PMC6897291.
# Structures can show the parent of a compound that is named as a salt.
# Key:
# U-2932 [1] = experiment: growth inhibition by drug alone (1 - RLU/untreated control) (fraction); higher = stronger inhibition; details: 177Lu-lilotomab satetraxetan 0 ug/ml
# How it was run: (§1)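 With or without 18 h pretreatment by a radiolabelled anti-CD37 antibody conjugate (~600 MBq/mg; 0.5 µg/ml RIVA, 1 µg/ml U-2932), RIVA and U-2932 cells were washed and plated at 3,000 cells/well. Pre-printed compound doses were 10/100 nM for RIVA and 10/1,000 nM for U-2932. Growth inhibition uses RealTime-Glo RLU relative to the untreated no-drug wells. The calculation is 1 − RLU/mean of 48 such wells per plate, with reads daily from day 3 after 1 h at 37°C.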
# RIVA [2] = experiment: as above; details: 177Lu-lilotomab satetraxetan 0 ug/ml
# How it was run: as §1
# U-2932 [3] = experiment: growth inhibition by drug plus 177Lu-lilotomab satetraxetan (1 - RLU/untreated control) (fraction); higher = stronger inhibition; details: 177Lu-lilotomab satetraxetan 1 ug/ml
# How it was run: as §1
# RIVA [4] = experiment: as above; details: 177Lu-lilotomab satetraxetan 0.5 ug/ml
# How it was run: as §1
Compound,"growth inhibition by drug alone (U-2932 [1]; 10 nM, time (day): 3)","growth inhibition by drug alone (U-2932 [1]; 10 nM, time (day): 4)","growth inhibition by drug alone (U-2932 [1]; 10 nM, time (day): 5)","growth inhibition by drug alone (U-2932 [1]; 10 nM, time (day): 6)","growth inhibition by drug alone (U-2932 [1]; 1000 nM, time (day): 3)","growth inhibition by drug alone (U-2932 [1]; 1000 nM, time (day): 4)","growth inhibition by drug alone (U-2932 [1]; 1000 nM, time (day): 5)","growth inhibition by drug alone (U-2932 [1]; 1000 nM, time (day): 6)","growth inhibition by drug alone (RIVA [2]; 10 nM, time (day): 3)","growth inhibition by drug alone (RIVA [2]; 10 nM, time (day): 4)","growth inhibition by drug alone (RIVA [2]; 10 nM, time (day): 5)","growth inhibition by drug alone (RIVA [2]; 10 nM, time (day): 6)","growth inhibition by drug alone (RIVA [2]; 100 nM, time (day): 3)","growth inhibition by drug alone (RIVA [2]; 100 nM, time (day): 4)","growth inhibition by drug alone (RIVA [2]; 100 nM, time (day): 5)","growth inhibition by drug alone (RIVA [2]; 100 nM, time (day): 6)","growth inhibition by drug plus 177Lu-lilotomab satetraxetan (U-2932 [3]; 10 nM, time (day): 3)","growth inhibition by drug plus 177Lu-lilotomab satetraxetan (U-2932 [3]; 10 nM, time (day): 4)","growth inhibition by drug plus 177Lu-lilotomab satetraxetan (U-2932 [3]; 10 nM, time (day): 5)","growth inhibition by drug plus 177Lu-lilotomab satetraxetan (U-2932 [3]; 10 nM, time (day): 6)","growth inhibition by drug plus 177Lu-lilotomab satetraxetan (U-2932 [3]; 1000 nM, time (day): 3)","growth inhibition by drug plus 177Lu-lilotomab satetraxetan (U-2932 [3]; 1000 nM, time (day): 4)","growth inhibition by drug plus 177Lu-lilotomab satetraxetan (U-2932 [3]; 1000 nM, time (day): 5)","growth inhibition by drug plus 177Lu-lilotomab satetraxetan (U-2932 [3]; 1000 nM, time (day): 6)","growth inhibition by drug plus 177Lu-lilotomab satetraxetan (RIVA [4]; 10 nM, time (day): 3)","growth inhibition by drug plus 177Lu-lilotomab satetraxetan (RIVA [4]; 10 nM, time (day): 4)","growth inhibition by drug plus 177Lu-lilotomab satetraxetan (RIVA [4]; 10 nM, time (day): 5)","growth inhibition by drug plus 177Lu-lilotomab satetraxetan (RIVA [4]; 10 nM, time (day): 6)","growth inhibition by drug plus 177Lu-lilotomab satetraxetan (RIVA [4]; 100 nM, time (day): 3)","growth inhibition by drug plus 177Lu-lilotomab satetraxetan (RIVA [4]; 100 nM, time (day): 4)","growth inhibition by drug plus 177Lu-lilotomab satetraxetan (RIVA [4]; 100 nM, time (day): 5)","growth inhibition by drug plus 177Lu-lilotomab satetraxetan (RIVA [4]; 100 nM, time (day): 6)"
COC(=O)Nc1nc2cc(C(=O)c3cccs3)ccc2[nH]1 [Nocodazole],0.162,0.111,0.0124,-0.0733,0.959,0.967,0.972,0.977,-0.0176,-0.0388,-0.162,-0.595,0.948,0.956,0.957,0.953,0.00977,0.0511,0.0524,0.13,0.971,0.978,0.982,0.984,0.402,0.532,0.541,0.547,0.956,0.968,0.974,0.979
Nc1ccn([C@@H]2O[C@H](CO)[C@@H](O)[C@@H]2O)c(=O)n1 [Cytarabine],-0.00637,0.0194,-0.0299,-0.0808,0.484,0.568,0.585,0.6,-0.0997,-0.0678,-0.108,-0.326,-0.231,0.0413,0.0792,0.023,-0.0521,0.00463,-0.0153,-0.0601,0.688,0.801,0.859,0.89,0.51,0.601,0.632,0.644,0.655,0.771,0.793,0.81
COc1cc2nccc(Oc3ccc(NC(=O)Nc4cc(C)on4)c(Cl)c3)c2cc1OC [Tivozanib (AV-951)],0.14,0.0745,-0.00279,-0.0876,0.0629,0.0968,0.0897,0.0763,0.0535,0.0633,0.0278,-0.222,0.0881,0.104,0.0755,0.00134,0.0499,0.0836,0.127,0.144,0.13,0.217,0.26,0.368,0.453,0.547,0.57,0.565,0.438,0.535,0.537,0.526
C[C@H](NC(=O)Cc1cc(F)cc(F)c1)C(=O)N[C@H](C(=O)OC(C)(C)C)c1ccccc1,-0.0234,-0.0325,-0.047,-0.000319,-0.0711,-0.073,-0.0673,-0.0373,-0.112,-0.175,-0.192,-0.264,-0.299,-0.293,-0.297,-0.351,-0.0297,0.0223,0.0667,0.147,-0.025,0.0181,0.0285,0.158,0.498,0.535,0.549,0.545,0.341,0.426,0.437,0.445
Cc1cnc(-c2cnc(NCCNc3ccc(C#N)cn3)nc2-c2ccc(Cl)cc2Cl)[nH]1,0.154,0.101,0.0269,-0.034,0.119,0.0751,-0.139,-0.197,0.0622,0.0911,0.0352,-0.132,-0.000657,0.0178,-0.0435,-0.16,0.0605,0.123,0.113,0.204,0.0116,0.0464,0.0105,0.0661,0.532,0.598,0.613,0.613,0.455,0.536,0.536,0.541
O=C(O)C(=O)O.[NH-]C1CCCCC1[NH-].[Pt+2] (stereo unspecified) [Oxaliplatin (Eloxatin)],0.138,0.113,-0.0491,-0.0738,0.613,0.565,0.489,0.46,0.335,0.288,0.293,0.22,-0.171,-0.0865,-0.121,-0.155,0.123,0.163,0.223,0.284,0.675,0.638,0.604,0.608,0.6,0.598,0.621,0.626,0.453,0.516,0.534,0.531
Cc1ccc(Nc2nccc(N(C)c3ccc4c(C)n(C)nc4c3)n2)cc1S(N)(=O)=O [Pazopanib],0.0671,0.059,0.0169,-0.0275,0.0873,0.113,0.0564,-0.194,0.149,0.0444,-0.0206,-0.258,0.117,0.0561,0.0246,-0.0758,0.0594,0.0779,0.0787,0.118,-0.00732,0.0799,0.0706,0.00785,0.437,0.548,0.557,0.564,0.418,0.47,0.488,0.477
C=CCn1c(=O)c2cnc(Nc3ccc(N4CCN(C)CC4)cc3)nc2n1-c1cccc(C(C)(C)O)n1,0.112,0.069,-0.0363,-0.19,0.86,0.895,0.914,0.936,-0.0778,-0.0715,-0.175,-0.482,-0.508,-0.354,-0.45,-0.813,-0.0165,0.0521,0.116,0.141,0.884,0.926,0.954,0.971,0.447,0.527,0.532,0.552,-0.0318,0.133,0.152,0.222
CC(C)(C)c1ccc(S(=O)(=O)/C=C/C#N)cc1,0.0951,0.0673,-0.0262,-0.0534,0.386,0.401,0.352,0.365,-0.0115,-1.37e-05,-0.0516,-0.202,-0.0892,-0.063,-0.0854,-0.195,-0.0145,0.0216,0.0584,0.0727,0.517,0.565,0.534,0.533,0.438,0.555,0.567,0.581,0.452,0.513,0.508,0.495
CC(C)C(=O)Nc1ccc([N+](=O)[O-])c(C(F)(F)F)c1 [Flutamide (Eulexin)],0.147,0.0928,0.0103,-0.0414,0.15,0.123,0.105,0.0519,0.122,0.106,0.0768,-0.0242,-0.044,0.0232,0.0258,-0.0163,0.105,0.202,0.26,0.327,0.175,0.211,0.291,0.385,0.611,0.616,0.649,0.663,0.534,0.562,0.599,0.626
c1ccc2c(CCNc3ccc(Nc4ccncc4)cc3)c[nH]c2c1,0.0584,0.057,0.0439,-0.174,0.0747,0.114,0.115,-0.0134,-0.0529,-0.0355,-0.189,-0.337,-0.226,-0.135,-0.248,-0.272,0.0442,0.058,0.101,0.125,0.0679,0.191,0.21,0.292,0.249,0.475,0.497,0.5,0.12,0.259,0.278,0.294
CNC(=O)c1cc(Oc2ccc(NC(=O)Nc3ccc(Cl)c(C(F)(F)F)c3)cc2)ccn1 [Sorafenib (Nexavar)],0.065,0.061,0.0056,-0.0896,0.0548,0.172,0.16,0.0821,-0.0351,-0.0584,-0.0811,-0.269,-0.171,-0.0734,-0.0752,-0.125,-0.0368,-0.00107,-0.00478,0.0413,-0.000329,0.177,0.189,0.145,0.328,0.487,0.498,0.507,0.415,0.561,0.594,0.583
COc1ccc(C2=N[C@@H](c3ccc(Cl)cc3)[C@@H](c3ccc(Cl)cc3)N2C(=O)N2CCNC(=O)C2)c(OC(C)C)c1 [Nutlin-3],-0.04,-0.0423,-0.094,-0.287,-0.0802,-0.0948,-0.145,-0.237,-0.198,-0.261,-0.371,-0.533,-0.567,-0.492,-0.511,-0.69,-0.0474,0.00784,0.0366,0.0903,-0.00272,-0.0242,0.00355,0.11,0.386,0.472,0.502,0.521,0.328,0.467,0.479,0.496
CO[C@H]1/C=C\C=C(/C)C(=O)NC2=CC(=O)C(NCCN(C)C)=C(C[C@@H](C)C[C@H](OC)[C@H](O)[C@@H](C)/C=C(\C)[C@@H]1OC(N)=O)C2=O [17-DMAG HCl (Alvespimycin)],0.163,0.099,-0.033,-0.0727,0.944,0.979,0.985,0.986,0.132,0.103,0.0633,-0.0974,0.922,0.953,0.961,0.96,0.0703,0.119,0.177,0.21,0.956,0.982,0.988,0.99,0.602,0.624,0.637,0.653,0.96,0.98,–,–
